# Data reported in the OligoGym collection.
# Target: AGAP3
# Assay: pooled miR-30 sensor sort-seq; sequence = guide strand
# Details: shRNA
# Further: reference of the scale not given here.
row,Sequence,sensor-assay potency score (higher = more potent)
1,TTCATCTCGGATCAGCAGCAGG,-1.26
2,TCTGCTGTCGTCGATAACCCGG,-1.3
3,TACCAGATGAGCAGCTGCGTGA,-0.56
4,TTAAGCTCCGGTACGGAGCGGC,-0.14
5,ATTGGGTGCATCGCAGTCGATA,-1.38
6,TTGTACACCGTCTGGAAACTGA,-0.718
7,TACTTCTTCTTCCACTCCTTGT,-0.51
8,TGGAACTGAGTACCTCAGCTGG,-1.58
9,TACACAAACATAAATATTCCAA,-0.597
10,TCGCAGTCGATACAAAAGCTGT,-1.8
11,ATACTTCTTCTTCCACTCCTTG,-0.733
12,TTCCCTGGCACTTTCACCGTTG,-0.316

# Target: AGBL5
# Assay: as above
# Details: shRNA
row,Sequence,sensor-assay potency score (higher = more potent)
1,TTGCATTCAAGTGTGTAGCTGT,0.765
2,TAGATTAGTAAGGCTGCTGTGC,-0.537
3,TTGAAGACAAAGCTAGATGGAG,-0.419
4,TTCCGTTTCAGCACAGTCTGGT,0.615
5,TTCTTCTCTGAGAAATTGCAGC,-0.823
6,TTTAGGGACAAAACAAACCTCA,-0.454
7,ATCTACACGAAGTCCATCCAGA,-1.07
8,TTGTAGATTGCAACACGGCCGC,-0.607
9,TTTGGAAGCATGTCCATGCAGG,-0.608
10,TTTCAGCACAGTCTGGTCGGGT,-0.447
11,TTGTAGTTGCATTCAAGTGTGT,0.25
12,AATAGTTCCACAGTGTATCTGG,0.759
